Experimental data published in PubChem BioAssay AID1159580 (chemical genetic matrix, 2015).
The campaign covered roughly 5,500 compounds. About 2,000 (36%) were called active. Roughly 18% stayed inconclusive and do not appear here. Some of the results follow. A number with no mark means an inactive call. Rule as the data show it: active = normalized growth mostly below about 0.91 (no sharp cut-off); inconclusive = no clear call, values can overlap the other calls; inactive = mostly above about 0.92.

Test: chemical genetic growth profiling, strain panel (AID 1159580);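 also: tested at 20 µM; growth read once vehicle control cultures reached saturation at 30 °C; 1 = growth at the plate median or of vehicle wells; lower values mean less growth of the strain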
Details: S. cerevisiae deletion strains, growth OD

## CC(=O)[C@H]1CC[C@H]2[C@@H]3CCC4=CC(=O)CC[C@]4(C)[C@H]3CC[C@]12C
Locus YAL013W, strain DEP1, hits give low values
  normalized growth: 0.994
Locus YAL040C, strain CLN3, hits give low values
  normalized growth: 0.992
Locus YCL061C, strain MRC1 (second series), hits give low values
  normalized growth: 1
Locus YDR363W, strain ESC2, hits give low values
  normalized growth: 1.01
Locus YER002W, strain NOP16, hits give low values
  normalized growth: 0.973
Locus YGR078C, strain PAC10, hits give low values
  normalized growth: 0.998
Locus YGR229C, strain SMI1, hits give low values
  normalized growth: 1.17 [resistant] (active)
Locus YJR075W, strain HOC1, hits give low values
  normalized growth: 0.99
Locus YMR307W, strain GAS1, hits give low values
  normalized growth: 0.979
Locus YNL175C, strain NOP13, hits give low values
  normalized growth: 0.991
Locus YNL197C, strain WHI3, hits give low values
  normalized growth: 0.986
Locus YNL224C, strain SQS1, hits give low values
  normalized growth: 0.992
Locus YOR083W, strain WHI5 (second series), hits give low values
  normalized growth: 1.01
Locus YPL055C, strain LGE1, hits give low values
  normalized growth: 0.99
Locus YPL241C, strain CIN2, hits give low values
  normalized growth: 0.995
